# Data published in PubChem BioAssay AID492997 (Johns Hopkins Ion Channel Center, 2010).
# In all, about 4,900 compounds went through this assay and about 2,000 (41%) were called active.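 How the source made its calls: active means thallium signal drop beyond 5 SD of the untreated control mean, on both duplicate plates; inactive means the rest.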 So high a share suggests a set chosen from earlier hits. The list is a sample of the results.
# Assay: nonspecific activity without KCNK9 expression – cell-based, second counter screen, non-induced KCNK9-HEK293, counter-screen for KCNK9 inhibitor project, confirmation (AID 492997);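 on inhibition: plate controls were buffer only IC0 wells for no effect and SID17386958 at its maximal inhibitory level for full effect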
# Details: non-induced KCNK9-HEK293, FluxOR thallium flux, at 10 µM; hits give high values
row,Compound,inhibition
1,CCOC(=O)c1c(NC(=O)CCCN2CCOCC2)sc2c1CC(C)(C)OC2,inactive
2,CCOC(=O)c1cc2sccc2n1Cc1ccc(C#N)cc1,53% (active)
3,FC(F)(F)c1cc(-c2ccco2)nc(NCc2ccc(Cl)cc2)n1,60.5% (active)
4,Cc1ccc(C)c(NC(=S)NNC(=S)Nc2ccc(C(C)C)cc2)c1,inactive
5,CC1=CC(C)(C)N(C(=O)CSc2nnc(-c3ccccc3)o2)c2ccc(C)cc21,inactive
6,COC(C(=O)Nc1ccc(S(=O)(=O)Nc2ccc(C)c(C)c2)cc1)c1ccccc1 (centres undefined),inactive
7,Cc1ccccc1CSc1nnc(CCCCCNC(=O)OC(C)(C)C)o1,22% (active)
8,CCCCCCCCn1c2c(c(=N)c3c1CCC3)CCCC2,27% (active)
9,O=S(=O)(c1ccc(F)cc1)N1CCN(Cc2ccccc2C(F)(F)F)CC1,inactive
10,Cc1ccc(-c2csc(NCCc3nc4cc(Cl)c(Cl)cc4n3CCOCCO)n2)cc1,36% (active)
11,Clc1ccc(COn2c(-c3ccc(Cl)cc3Cl)nc3ncccc32)cc1,45% (active)
12,CCC/C=C(\CCC)C(NC(=O)Cc1ccccc1)c1ccc(C(=O)OC)cc1 (centres undefined),53% (active)
13,C/C(=N\NC(=S)Nc1ccc(C)cc1)c1cc2ccccc2o1,inactive
14,COC(=O)c1cc(NC2c3ccccc3C(=O)N2c2ccc(Cl)cn2)cc(C(=O)OC)c1 (centres undefined),28.5% (active)
15,CC1CCN(C(=O)c2ccc(CSc3ccc(Cl)cc3)cc2)CC1,36% (active)
16,O=C(Nc1cc(Cl)cc(Cl)c1)C(NCCCO)c1ccccc1 (centres undefined),29% (active)
17,Cc1ccc2c(c1)N(C(=O)CCC(=O)N1CCc3ccccc3C1)CCO2,inactive
18,CC1CCN(C(=S)c2ccc(-c3ccc(Cl)cc3Cl)o2)CC1,inactive
19,O=C1CC(c2ccccc2)=NN1c1ccc([N+](=O)[O-])cc1,inactive
20,Cc1cc(Cl)ccc1C(=O)C1CCCN(C(=O)CCN2CCCO2)C1 (centres undefined),inactive
21,Cc1ncoc1C(=O)N1CCCC(C(=O)c2ccc3c4c(cccc24)CC3)C1 (centres undefined),inactive
22,Cc1ccccc1CSCCNC(=O)c1ccc(N(C)S(=O)(=O)c2ccccc2)cc1,inactive

row,Compound,inhibition
1,CCC(c1nnnn1Cc1ccco1)N(CCc1ccccc1)Cc1cc2cccc(C)c2[nH]c1=O (centres undefined),33.5% (active)
2,COc1ccc(-c2n[nH]c3c2CN(C(=O)c2ccc(F)cc2)CC3)cc1,inactive
3,CC(C)(C)SCCSC1=CC(=O)CC(c2ccccc2)C1 (centres undefined),inactive
4,Cc1ccc(SCC(=O)c2cc(C)c(OC(=S)N(C)C)c(C)c2)cc1,34% (active)
5,CCOC(=O)N/N=C/c1cn(Cc2ccccc2Cl)c2ccccc12,25.5% (active)
6,O=C(Nc1ccc(S(=O)(=O)N2CCCCC2)cc1)C1CCN(C(=O)c2ccc(F)cc2)CC1,inactive
7,CC(C)(C)NC(=O)NC(=O)CN1CCC(Cc2ccccc2)CC1,inactive
8,Cc1ccccc1N1CCN(Cc2nc(Cc3ccccc3F)no2)CC1,inactive
9,CN(c1ccccc1)S(=O)(=O)c1cccc(NC(=O)Cc2c(F)cccc2Cl)c1,23.5% (active)
10,Cc1onc(-c2ccc(Cl)cc2)c1-c1ccnn1S(=O)(=O)c1ccc(Cl)cc1,46.5% (active)
11,CCCCN(Cc1ccccc1)C(=O)C1CCN(Cc2sccc2C)CC1,inactive
12,O=C(COC(=O)/C(=C/c1cccs1)c1cccs1)NCc1ccccc1Cl,31% (active)
13,Cc1ccc(CN2CCN(/N=C/c3ccco3)CC2)c(C)c1,inactive
14,COc1cc(Cl)ccc1OCc1cc(C(=O)N2CC[C@@H]3CCCC[C@H]3C2)no1,inactive
15,COc1cccc(COc2ccc(N(C)S(=O)(=O)c3ccccc3)cc2)c1,49.5% (active)
16,CSc1cccc(NC(=S)N(C(C)C)C(C)c2ccccn2)c1 (centres undefined),24.5% (active)
17,Cc1ccc(C(=O)/C=C/c2c(C)nn(-c3ccccc3)c2Cl)cc1,inactive
18,Brc1ccc(C2CC(c3ccccc3)=Nc3ccccc3N2)cc1 (centres undefined),34.5% (active)
19,COc1ccccc1C(c1nnnn1C(C)(C)C)N1CCN(Cc2ccccc2)CC1 (centres undefined),37.5% (active)
20,CCCCCC(O)c1cccc(OCc2ccc3ccccc3n2)c1 (centres undefined),38.5% (active)
21,CCOc1ccccc1NC(=O)C12CC3CC(C1)CC(c1ccc(C)cc1)(C3)C2,inactive
22,COc1cccc(C(=O)NCCSc2ccc(Br)cc2)c1,inactive

row,Compound,inhibition
1,O=C(Nc1nnc(SCc2ccc(Cl)cc2Cl)s1)C1COc2ccccc2O1 (centres undefined),inactive
2,O=C1/C(=C/c2ccc3c(c2)OCO3)CCC/C1=C\c1ccc2c(c1)OCO2,inactive
3,CN(C)S(=O)(=O)N1CCC(Oc2cccc(C(=O)NCCCC3CCCC3)c2)CC1,inactive
4,CCOc1cccc(OCCCOc2cccc3cccnc23)c1,inactive
5,CCC1=NN(C(=O)Cc2ccc([N+](=O)[O-])cc2)C(O)(c2ccc(Br)cc2)C1 (centres undefined),28.5% (active)
6,COc1ccc2c(c1)C(c1cccs1)=NNC(c1cccnc1)=N2,24.5% (active)
7,O=C(CNCCC1=CCCCC1)Nc1ccccc1N1CCCCCC1,38.5% (active)
8,O=C(CSCc1ccc(Cl)cc1)N1CCN(Cc2ccc3c(c2)OCO3)CC1,inactive
9,COc1ccc(C2CC(c3cccs3)=NN2c2ccccc2)cc1 (centres undefined),34% (active)
10,COCCN(C(=S)Nc1cccc(Cl)c1C)C(C)c1ccco1 (centres undefined),inactive
11,Cc1ccc(C(=O)c2c(NC(=O)c3ccncc3)sc3c2CCCC3)cc1,inactive
12,COCCNc1cc(-c2ccccc2)nc2cc(-c3cccc(F)c3)nn12,30% (active)
13,CCOc1ccc(C2c3[nH]c4ccccc4c3CCN2Cc2cccn2-c2ncccn2)cc1 (centres undefined),25.5% (active)
14,CCOc1ccc(CN(Cc2ccco2)C(c2cccs2)c2nnnn2C(C)(C)C)cc1 (centres undefined),41% (active)
15,CCCOc1ccc2c3c(c(=O)oc2c1OCCC)CCC3,48.5% (active)
16,Cc1ccc(Cn2ccc(NC(=O)c3cc(C(C)C)on3)n2)cc1,inactive
17,Cc1csc(Nc2ccc(Cl)cc2)[n+]1-c1ccc(Cl)cc1,inactive
18,COc1ccc(C(=O)C2CCCN(C(=O)c3ccc(OC)o3)C2)c(C)c1 (centres undefined),inactive
19,COc1ccc(C(=O)C2CCCN(C(=O)c3cc(C)on3)C2)cc1F (centres undefined),inactive
20,CN(C)c1ccc(C(CNC(=O)c2ccc(F)cc2)c2c[nH]c3ccccc23)cc1 (centres undefined),39% (active)
